In the library only some 7.3% were active in any assay of this set; here they are far more common.
SMN2 splice enh: qHTS Assay for Enhancers of SMN2 Splice Variant Expression; HEK293 SMN2-luciferase splicing reporter, luminescence, 30-36 h; Potency, µM (highest dose often 46.1 µM), inactives show at the top dose activity change, positive = activation, actives largely listed as activators; actives 2.8% (n = 210,000); also: % of control where 0% means no effect; nearly all actives have a fitted effect of over 55% in size
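HEK293 cells carry an SMN2 minigene-luciferase reporter in which exon 7 inclusion puts luciferase in frame. Cells were seeded at 2000 cells/well, attached for 10-12 hours, then exposed to compounds for 30-36 hours at 37C before ONE-Glo luminescence.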
Rab9 prom act: qHTS Assay for Rab9 Promoter Activators. AID 485297, 2010. Potency, µM (highest dose often 9.22 µM), inactives show top-dose activation, negative = inhibition, most hits filed as activators. Huh7 Rab9 promoter-luciferase reporter, luminescence, 24 h. actives 2.8% (n = 320,000); also: % of control where 0% means no effect; nearly all actives have a fitted effect of over 60% in size
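Stable Rab9-luc Huh7, 1500 cells/well, 2 h settle; cmpd in DMSO, 24 h, 37 °C/5% CO2; luciferase reagent 10 min RT; luminescence.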
ELG1 genotoxic: qHTS screen for small molecules that induce genotoxicity in human embryonic kidney (HEK293T) cells expressing luciferase-tagged ELG1 | HEK293T ELG1-luciferase reporter, luminescence, 16 h | Potency, µM (titrated, usually from 46 µM), for inactives: at the highest dose activity change, positive = activation, most hits filed as activators | actives 1.3% (n = 330,000); also: % of control where 0% means no effect; nearly all actives have a fitted effect of over 60% in size
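Luminescence read-out: rising ELG1-luciferase signal, reflecting elevated ELG1 protein under genetic stress, flags genotoxic compounds. Cells were treated for 16 hr at 37 °C before ONE-Glo detection.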
FLuc counter: qHTS profiling assay for firefly luciferase inhibitor/activator using purifed enzyme and Km concentrations of substrates (counterscreen for miR-21 project). Luciferin 4-monooxygenase (Photinus pyralis), P08659. purified FLuc, Km substrates, luminescence inhibition. Potency, µM (titrated, usually from 57.5 µM), for the others: at the top dose activity change, negative = inhibition, most hits filed as inhibitors. actives 6.9% (n = 360,000). AID 588342, 2011;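 also: plate controls were vehicle for no effect and reference inhibitor for full effect; nearly all actives have a fitted effect of over 55% in size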
Target sequence (P08659 whole entry, looked up): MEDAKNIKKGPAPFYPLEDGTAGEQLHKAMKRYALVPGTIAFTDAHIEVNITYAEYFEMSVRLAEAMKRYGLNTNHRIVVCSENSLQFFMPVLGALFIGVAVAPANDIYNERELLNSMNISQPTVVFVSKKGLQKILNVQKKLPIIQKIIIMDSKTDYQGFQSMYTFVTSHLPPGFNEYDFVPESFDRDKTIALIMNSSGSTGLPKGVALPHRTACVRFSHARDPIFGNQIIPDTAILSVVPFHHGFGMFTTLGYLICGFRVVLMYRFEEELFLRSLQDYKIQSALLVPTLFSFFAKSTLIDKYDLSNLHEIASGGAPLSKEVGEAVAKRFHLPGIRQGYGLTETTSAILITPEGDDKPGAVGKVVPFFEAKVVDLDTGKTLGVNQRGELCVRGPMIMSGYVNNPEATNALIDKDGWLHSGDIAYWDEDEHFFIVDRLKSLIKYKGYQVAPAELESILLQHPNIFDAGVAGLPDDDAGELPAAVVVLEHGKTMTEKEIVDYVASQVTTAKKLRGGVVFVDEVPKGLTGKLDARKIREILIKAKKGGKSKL
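Biochemical qHTS of compounds, final roughly 60 µM downward over six points, against 10 nM purified firefly luciferase using Km concentrations of substrates (10 uM D-luciferin, 10 uM ATP) in Tris acetate pH 7.5 buffer; luminescence output.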
NPC1 prom act: qHTS Assay for NPC1 Promoter Activators; Potency, µM (doses to about 9.22 µM), without a hit: at the highest dose activation, most hits filed as activators; AID 485313, 2010; actives 2.4% (n = 320,000); Huh7 NPC1 promoter luciferase reporter, 24 h; also: % of control where 0% means no effect; nearly all actives have a fitted effect of over 60% in size
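Luminescence from an NPC1 promoter-driven luciferase reporter in stably transfected Huh7 cells was measured after 24 h compound treatment at 37 °C, followed by 10 min ambient incubation with luciferase detection reagent.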
KinaseGlo FLuc: Counterscreen for Luciferase (Kinase-Glo TM) Inhibition; Potency, µM (doses to about 38.3 µM), for the others: at the top dose activity change, negative = inhibition, hits mostly inhibitors; actives 0.28% (n = 200,000); AID 1379, 2008; Kinase-Glo luciferase, ATP luminescence, 8 min; Luciferin 4-monooxygenase (Photuris pensylvanica), Q27757; also: % is scaled to controls: 0 for no effect and ±100 for the full control effect; nearly all actives have a fitted effect of over 60% in size
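Substrate mix (final 50 mM imidazole pH 7.2, 50 mM KCl, 7 mM MgCl2, 10 uM ATP, 0.01% Tween 20, 0.05% BSA) plus pin-tool compound, then Kinase-Glo detection mix; 8 min ambient, luminescence read.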
* = called active by the depositor; [ ] = remark or other dose. Calls follow the shape of the dose curve; as a rule, active = well fitted curve in the direction sought with a large enough effect; inconclusive = small, poorly fitted or top-dose-only effect, or another doubt; inactive = no such curve, though single readings can be large; an effect the other way counts as inactive or inconclusive. Potency is read from the fitted curve at half-maximal effect.

`Cc1nn(Cc2ccccc2)c(Cl)c1C(=O)NCCc1ccccc1` gave SMN2 splice enh 14.1µM*, Rab9 prom act 2.24µM*, ELG1 genotoxic inconclusive, FLuc counter 9.53µM*, NPC1 prom act 2.51µM* and KinaseGlo FLuc 3.6%.
`Cc1ccccc1OCC(=O)Nc1cccc(NC(=O)c2ccco2)c1` gave SMN2 splice enh -4.2%, Rab9 prom act inconclusive, ELG1 genotoxic -5.4%, FLuc counter 10.7µM*, NPC1 prom act -1.6% and KinaseGlo FLuc -6.1%.
`COc1ccc2oc(C(=O)OCC(=O)NCCc3ccccc3)c(C)c2c1` gave Rab9 prom act 9.9%, ELG1 genotoxic 16.6%, FLuc counter -3.5% and NPC1 prom act -0.1%.
`CN1CCN(c2nc3c(c(=O)n(C)c(=O)n3C)n2Cc2ccc(F)cc2)CC1` gave Rab9 prom act -0.5%, ELG1 genotoxic -4.9%, FLuc counter -2.5% and NPC1 prom act -1.9%.
`O=C(Cc1cccs1)Nc1nnc(SCc2ccc(Br)cc2)s1` gave SMN2 splice enh -3.0%, Rab9 prom act -1.1%, ELG1 genotoxic 3.4%, FLuc counter 16.9µM*, NPC1 prom act -1.0% and KinaseGlo FLuc 1.3%.
`COc1cccc(CNC(=O)c2cc3oc4ccccc4c3n2C)c1OC` gave SMN2 splice enh 15.8µM*, Rab9 prom act 7.5%, ELG1 genotoxic 6.7%, FLuc counter inconclusive, NPC1 prom act 0.3% and KinaseGlo FLuc -4.7%.
`CCOc1ccccc1NC(=O)/C=C/c1ccc(S(=O)(=O)N2CCOCC2)cc1` gave Rab9 prom act 7.5%, ELG1 genotoxic -10.2%, FLuc counter 1.0% and NPC1 prom act 15.5%.
Screening COc1ccccc1N(Cc1ccccc1)S(=O)(=O)c1cccc(C(=O)O)c1 returned SMN2 splice enh 5.01µM*, Rab9 prom act 0.3%, ELG1 genotoxic 0.6%, FLuc counter 0.4%, NPC1 prom act 0.6% and KinaseGlo FLuc -1.2%.
`CC(=O)Nc1ncc(Cc2cccc(Cl)c2)s1` gave Rab9 prom act -9.0%, ELG1 genotoxic 13.0%, FLuc counter 3.4%, NPC1 prom act -1.2% and KinaseGlo FLuc -2.7%.
COC(=O)c1ccc2nc(-c3ccc4c(c3)OCO4)cn2c1 was read as Rab9 prom act 0.1µM*, ELG1 genotoxic inconclusive, FLuc counter 0.301µM*, NPC1 prom act 0.224µM* and KinaseGlo FLuc inconclusive.
For Cc1cc(-c2csc(N)n2)c(C)n1C the results were SMN2 splice enh -33.3%, Rab9 prom act 3.1%, ELG1 genotoxic 0.4%, FLuc counter -5.5%, NPC1 prom act 0.0% and KinaseGlo FLuc 1.1%.
Screening O=C(O)CC(Cc1ccc(Cl)cc1)C(=O)Nc1ccccc1 (stereo not drawn) returned Rab9 prom act -2.5%, ELG1 genotoxic -0.9%, FLuc counter -8.9% and NPC1 prom act 10.1%.
Screening Cc1cc(N/N=C/c2ccncc2)nc2ccccc12 returned SMN2 splice enh 14.1µM*, Rab9 prom act 2.82µM*, ELG1 genotoxic inconclusive, FLuc counter 10.7µM*, NPC1 prom act inconclusive and KinaseGlo FLuc 0.9%.
For COc1ccc(CCNC(=O)C2CC(c3ccccc3[N+](=O)[O-])=NO2)cc1 (stereo not drawn) the results were SMN2 splice enh 26.7%, Rab9 prom act inconclusive, ELG1 genotoxic 20.9%, FLuc counter 19µM*, NPC1 prom act inconclusive and KinaseGlo FLuc 1.0%.
For CCOc1cc(/C=N/NC(=O)c2cc3c(ccc4ccccc43)o2)ccc1O the results were Rab9 prom act 2.0%, ELG1 genotoxic -15.6%, FLuc counter inconclusive and NPC1 prom act 3.0%.
O=C(/C=C/c1c(F)cccc1Cl)Nc1cccnc1 was read as Rab9 prom act 3.98µM*, ELG1 genotoxic 2.31µM*, FLuc counter 3.79µM* and NPC1 prom act 1.58µM*.

From PubChem
